Measurements from PubChem BioAssay AID720706 (Broad Institute, 2013).
Out of some 350,000 compounds screened, about 5,500 (1.6%) were called active.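 How the source made its calls: active means significant combined selectivity score with lowered wild-type GFP, culture density cut under 30%, mutant RFP and density less affected; inactive means any of these conditions unmet.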 The full list was thinned out, with actives kept by preference.

Assay: reduced GFP signal of wild-type E. coli, primary screen, bacterial rRNA inhibitor project, GFP/RFP fluorescence, OD600, single point (AID 720706)
Details: E. coli WT GFP vs humanized-ribosome RFP mutants, 24 h; GFP signal change (wild-type ribosome): stronger effect = lower value, DMSO median 0, no signal -100; OD600 change: measured here: OD600 growth, DMSO median 0, no signal -100; RFP signal change: measured here: RFP humanized mutant strains, DMSO median 0, no signal -100, concentration not given here

Compound	GFP signal change (wild-type ribosome)	OD600 change	RFP signal change
O=C(c1ccccc1)N1CC(=O)N2[C@@H](CO)[C@H](c3ccc(C#CC4CC4)cc3)[C@@H]2C1	4.2% (inactive)	0.601%	-2.44%
COCC(=O)N1CC(=O)N2[C@H](C1)[C@H](c1ccc(C#CC3CCCCC3)cc1)[C@@H]2CO	2.23% (inactive)	2.33%	1.49%
O=C(C[C@H]1C=C[C@H](NC(=O)CC2CC2)[C@@H](CO)O1)NCc1ccccc1	-2.86% (inactive)	-1.4%	0.749%
CCOC(=O)C(=Cc1ccccc1)C(=O)c1ccccc1	-45.9% (active)	-44.3%	-8.34%
Cc1nn(C)c(C)c1S(=O)(=O)N1CCC(CO)(Cc2ccc(Cl)cc2)CC1	-22% (active)	-16.9%	0.06%
CCS(=O)(=O)N1Cc2cc(C(=O)N(C)C)nc(-c3cccc(-c4ccc(C#N)cc4)c3)c2[C@H]1CCO	1.6% (inactive)	-8.16%	0.491%
Cc1ccc(C(=O)NC(=S)NCc2cccnc2)cc1	-23.8% (inactive)	-23.8%	5.91%
O=C(NNC(=S)NC1CC2CCC1C2)c1ccc(Cl)cc1 (centres undefined)	-24.6% (active)	-6.95%	-4.4%
Cc1ccc(-c2ccc([C@H]3[C@H]4CN(S(=O)(=O)c5cccc(F)c5)CC(=O)N4[C@H]3CO)cc2)cc1	1.77% (inactive)	8.11%	-0.692%
COc1ccc(C#Cc2ccc([C@@H]3[C@H](CO)N4C(=O)CN(C(C)=O)C[C@@H]34)cc2)cc1	-2.96% (inactive)	-13.2%	-2.12%
CCOC(=O)N1CCN(C(=O)c2ccccc2N(Cc2ccccc2)S(=O)(=O)c2ccc(OC)cc2)CC1	-25.8% (active)	-20.1%	0.913%
COCC(=O)Nc1ccc2c(c1)C(=O)N(C)C[C@@H](OC)[C@@H](C)CN(CC1CCCCC1)[C@@H](C)CO2	0.911% (inactive)	5.47%	-0.068%
COc1ccc2c3c(n(C)c2c1)[C@H](CO)N(Cc1ccccc1)CC31CCN(C)CC1	0.784% (inactive)	7.81%	2.48%
CC(C)(C)NC(=O)NC(=O)COC(=O)Cc1c(F)cccc1Cl	-13.1% (inactive)	-4.75%	3.43%
COc1ccc2c3c([nH]c2c1)[C@H](CO)N(C(=O)CN1CCOCC1)CC31CN(C(C)=O)C1	3.07% (inactive)	2.55%	0.589%
O=C(NNC(=O)C1C2CCC(C2)C1C(=O)O)c1ccc(Cl)cc1 (centres undefined)	1.61% (inactive)	3.63%	-0.52%
O=C(NCc1ccccc1)c1cccc(NC(=O)C2CCCCC2)c1	-29.5% (active)	-22.2%	-7.71%
COc1ccc(NC(=O)CN(C)S(=O)(=O)c2ccccc2)cc1OC	-21.4% (active)	-15.8%	5.68%
O=C(O)CSCC(=O)Nc1ccc(C(F)(F)F)cc1	9.65% (inactive)	10.9%	3.37%
C[C@H]1CN([C@@H](C)CO)C(=O)Cc2cc(NC(=O)Cc3ccccc3)ccc2O[C@H]1CN(C)S(=O)(=O)c1ccc(Cl)cc1	6.12% (inactive)	0.505%	-2.09%
O=S(=O)(NC1CC2CCC1C2)c1ccc(Cl)cc1 (centres undefined)	3.91% (inactive)	-2.44%	-1.19%

Compound	GFP signal change (wild-type ribosome)	OD600 change	RFP signal change
O=C(N[C@@H](Cc1ccccc1)C(=O)OCc1ccccc1)c1nc[nH]c1C(=O)N[C@@H](Cc1ccccc1)C(=O)OCc1ccccc1	8.68% (inactive)	15.5%	-0.702%
COc1ccc(Cn2c(-c3ccc(Cl)cc3)c[n+]3ccccc23)cc1	-31.8% (active)	-12.7%	10%
CCc1c(C)c2ccc(OC3CCCCC3=O)cc2oc1=O (centres undefined)	1.77% (inactive)	-3.25%	1.07%
CCCc1c(C(=O)O)cnn1-c1ccc(Cl)cc1	-6.54% (inactive)	-3.54%	0.509%
CC(=O)Nc1cccc2c1O[C@@H](CN(C)C(C)=O)[C@@H](C)CN(C)C2=O	-0.3% (inactive)	2.46%	-0.39%
CC(C)NC(=O)N1CCCCN2[C@H](CO)[C@H](c3ccc(C#C[C@H](C)O)cc3)[C@H]2C1	5.37% (inactive)	11.9%	2.67%
O=C(NCc1nnnn1-c1ccc(Cl)cc1)c1ccc([N+](=O)[O-])o1	-23% (active)	2.62%	-4.79%
Cc1noc(C)c1S(=O)(=O)N(C)C[C@@H]1OCCCC[C@H](C)Oc2ccc(NC(=O)CCC(F)(F)F)cc2C(=O)N([C@H](C)CO)C[C@H]1C	-0.425% (inactive)	1.3%	2.1%
Nc1nc(SCC(=O)NCCN2CCOCC2)nc2sc3c(c12)CCC3	4% (inactive)	8.61%	-0.37%
Cc1cc(C)cc(NC(=O)c2cccc(NC(=O)C3C4CC5OC(=O)C3C5C4)c2)c1 (centres undefined)	-21.2% (active)	-14.4%	6.04%
COc1ccc2c3c(n(C)c2c1)[C@@H](CO)N(C(=O)c1cnccn1)CC31CCN(C(C)=O)CC1	4.42% (inactive)	18.1%	-2.67%
O=C(NC(=S)Nc1ncccn1)c1ccccc1Br	-2.07% (inactive)	4.96%	-3.8%
COc1ccc(S(=O)(=O)N(C)C[C@@H]2OCCCC[C@@H](C)Oc3ccc(NS(C)(=O)=O)cc3C(=O)N([C@H](C)CO)C[C@@H]2C)cc1	2.26% (inactive)	6.89%	-2.21%
C[C@H](CO)N1C[C@H](C)[C@@H](CN(C)C(=O)c2ccncc2)Oc2cc(/C=C/c3ccccc3)ccc2S1(=O)=O	-0.655% (inactive)	-10%	0.748%
C/C=C/c1ccc([C@@H]2[C@@H](CO)N3C(=O)CN(C(=O)Nc4cccc(OC)c4)C[C@@H]23)cc1	-1.73% (inactive)	-7.8%	3.44%
CNC[C@H]1Oc2ccc(NC(=O)NC(C)C)cc2C(=O)N(C)C[C@@H]1C	4.42% (inactive)	7.25%	0.095%
Cc1onc(-c2ccccc2Cl)c1C(=O)OCc1nnc(-c2ccccc2)o1	-1.78% (inactive)	-40.3%	-4.01%
CCOCCCNC(=O)C1(O)c2cc(Br)ccc2NC(=O)N1c1ccc(C)c(C)c1 (centres undefined)	4.8% (inactive)	3.91%	0.676%
CC(C)NC(=O)Nc1ccc2c(c1)C(=O)N([C@@H](C)CO)C[C@@H](C)[C@H](CN(C)Cc1ccc(Cl)c(Cl)c1)O2	-11.4% (inactive)	-58.1%	26%
Cc1ccc(S(=O)(=O)CCC(=O)OCc2ccccc2)cc1	0.84% (inactive)	1.2%	2.56%
COCCNC(=O)C[C@H]1C[C@H]2c3cc(NS(C)(=O)=O)ccc3O[C@H]2[C@H](CO)O1	3.03% (inactive)	-0.685%	-2.39%

Compound	GFP signal change (wild-type ribosome)	OD600 change	RFP signal change
CC(C)NC(=O)N[C@@H]1CC[C@H](CC(=O)NC2Cc3ccccc3C2)O[C@H]1CO	1.59% (inactive)	0.47%	-1.63%
C/C=C/c1ccc2c(c1)[C@H]1[C@H](CCN1S(=O)(=O)c1cn(C)cn1)[C@H](CO)N2	13.7% (inactive)	27.2%	4.63%
C[C@@H](C(=O)N(C)C[C@H]1OCc2ccccc2-c2c(n(C)c3ccccc23)C(=O)N([C@@H](C)CO)C[C@@H]1C)c1ccccc1	-2.7% (inactive)	-4.37%	3.17%
Cc1[nH]c2ccc(C(=O)N3CCN(C)CC3)cc2c1C	6.6% (inactive)	11%	3.29%
C[C@H]1CN([C@@H](C)CO)C(=O)c2cc(C3=CCCC3)cnc2O[C@H]1CN(C)C(=O)Nc1ccc(F)cc1	-0.884% (inactive)	7.11%	-0.613%
CCc1c(N=O)c(-c2ccccc2)n(O)[n+]1[O-]	-18.1% (active)	0.75%	-2.88%
C[C@@H]1CN([C@@H](C)CO)C(=O)c2cc(N(C)C)ccc2O[C@@H](C)CCCCO[C@@H]1CN(C)C(=O)CCC(F)(F)F	-1.52% (inactive)	-0.235%	1.42%
Cc1nc2nc[nH]n2c(=O)c1C/C=C/c1ccccc1	-22.4% (active)	1.36%	-5.82%
CC(C)(C)c1ccc(S(=O)(=O)NCC2CCN(C(=O)C(=O)c3cc4ccccc4o3)CC2)cc1	-0.31% (inactive)	0.126%	0.99%
COC(=O)C[C@@H]1CC[C@@H]2[C@H](COc3ccc(NS(=O)(=O)c4ccccc4F)cc3C(=O)N2C)O1	-1.08% (inactive)	1.69%	1.71%
Cc1cccc(NC(=O)Nc2ccc3c(c2)OCO3)n1	0.76% (inactive)	7.09%	-5.02%
C[C@H]1CN([C@@H](C)CO)C(=O)c2cc(-c3ccncc3)cnc2O[C@@H]1CN(C)C(=O)C1CCCCC1	0.821% (inactive)	4.66%	-3.44%
CC[C@H](NC(=O)[C@H](Cc1ccccc1)NC(=O)[C@H]1O[C@@H](n2cnc3c(=O)[nH]c(N)nc32)[C@H](O)[C@@H]1O)c1ccccc1	13.7% (inactive)	14.1%	2.61%
Cc1ccc(S(=O)(=O)N(C)CC(=O)OCC(=O)N2CC(=O)Nc3ccccc32)cc1	2.71% (inactive)	-0.97%	0.17%
O=C(C[C@H]1C[C@@H]2c3cc(NS(=O)(=O)c4ccc(F)cc4)ccc3O[C@@H]2[C@H](CO)O1)NCc1cccc(F)c1	0.64% (inactive)	-2.85%	2.59%
CN(C)C(=S)Nc1ccc(Br)cc1Cl	-21.3% (active)	-3.38%	-5.33%
CC(C)c1ccc(NC(=O)C2CCCN(S(=O)(=O)c3cccnc3)C2)cc1 (centres undefined)	-15.6% (inactive)	-14.1%	-1.15%
CC(C)NC(=O)N1[C@H](C(=O)N2CCc3ccccc3C2)[C@@H](CO)[C@@H]2Cn3c(cccc3=O)[C@@H]21	-0.919% (inactive)	-4.45%	-2.12%
CN(C)C(=O)c1ccc(-c2ccc(C3[C@@H]4CN(S(=O)(=O)c5cccc(Cl)c5)C[C@H]3N4)cc2)cc1 (some centres undefined)	-4.17% (inactive)	-4.3%	1.15%
O=C(C[C@@H]1CC[C@@H](NC(=O)C2CCOCC2)[C@H](CO)O1)Nc1ccc(-c2ccccc2)cc1	-6.86% (inactive)	-2.81%	-1.67%
CC1(C)CN(CCc2ccccc2)C(=O)[C@H]1CC(=O)Nc1ccc(Br)cc1	-6.21% (inactive)	0.615%	-0.505%
